Measured values as given in PubChem BioAssay (NCATS).
Results filed as inconclusive are left out. Active and inactive are the calls of the source. Calls come from the whole dose curve; as a rule, active = well fitted curve in the direction sought with a large enough effect; inconclusive = small, poorly fitted or top-dose-only effect, or another doubt; inactive = no such curve, though single readings can be large; an effect the other way counts as inactive or inconclusive.

What was measured:
[1] = Quantitative High-Throughput drug screen in 47 multiple myeloma cell lines against the NCATS MIPE library collection: JIM3_ECACC cell viability assay (AID 1918963; note: nearly all actives have a fitted effect of over 35% in size; note: potency is the fitted concentration of half-maximal effect)
Procedure, shortened: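 Approved and investigational drugs from MIPE 4.0 were added by pin tool to 500 cells per well. After 48 hours at 37C, ATP-based CellTiter-Glo luminescence indicated remaining viability.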

[2] = Quantitative High-Throughput drug screen in 47 multiple myeloma cell lines against the NCATS MIPE library collection: INA6_PLB cell viability assay (AID 1918965; note: nearly all actives have a fitted effect of over 55% in size; note: potency is the fitted concentration of half-maximal effect)
Procedure, shortened: (§1)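 Inhibition of cell viability is measured here. Each line was plated at 500 cells per well, treated with MIPE 4.0 drugs, kept 48 hours at 37C, then assayed for ATP content by CellTiter-Glo luminescence.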

[3] = Quantitative High-Throughput drug screen in 47 multiple myeloma cell lines against the NCATS MIPE library collection: JJN3_DSMZ cell viability assay (AID 1918966; note: nearly all actives have a fitted effect of over 50% in size; note: potency is the fitted concentration of half-maximal effect)
Procedure, shortened: (§2)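 CellTiter-Glo ATP luminescence gave viability after 48 h compound treatment at 37C of 500 multiple myeloma cells per well. Normalisation used DMSO-only wells as 100% and media-only wells as 0% viability; primary qHTS of approved and investigational drugs.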

[4] = Quantitative High-Throughput drug screen in 47 multiple myeloma cell lines against the NCATS MIPE library collection: H1112_PLB cell viability assay (AID 1918967; note: nearly all actives have a fitted effect of over 30% in size; note: potency is the fitted concentration of half-maximal effect)
Procedure, shortened: as §2

[5] = Quantitative High-Throughput drug screen in 47 multiple myeloma cell lines against the NCATS MIPE library collection: Karpas25_ECACC cell viability assay (AID 1918968; note: nearly all actives have a fitted effect of over 35% in size; note: potency is the fitted concentration of half-maximal effect)
Procedure, shortened: as §2

[6] = Quantitative High-Throughput drug screen in 47 multiple myeloma cell lines against the NCATS MIPE library collection: KMS27_JCRB cell viability assay (AID 1918970); details: KMS27 myeloma cells, CellTiter-Glo ATP viability, 48 h; viability (% of DMSO): at 45.8 µM (top of the series); note: nearly all actives have a fitted effect of over 30% in size; note: potency is the fitted concentration of half-maximal effect
Procedure, shortened: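 Myeloma cells (500 per well) were exposed to MIPE 4.0 compounds for 48 h at 37 °C, 5% CO2; viability was read as ATP luminescence with CellTiter-Glo, normalized to DMSO-only (100%) and media-only (0%) wells.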

[7] = Quantitative High-Throughput drug screen in 47 multiple myeloma cell lines against the NCATS MIPE library collection: KMS12BM_JCRB cell viability assay (AID 1918971); note: nearly all actives have a fitted effect of over 35% in size; note: potency is the fitted concentration of half-maximal effect
Procedure, shortened: (§3)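 qHTS of the MIPE 4.0 collection: 500 myeloma cells/well, 48 h drug exposure at 37C in 5% CO2, then CellTiter-Glo for 5 min at room temperature before luminescence reading.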

[8] = Quantitative High-Throughput drug screen in 47 multiple myeloma cell lines against the NCATS MIPE library collection: KMS12PE_JCRB cell viability assay (AID 1918972); note: nearly all actives have a fitted effect of over 30% in size; note: potency is the fitted concentration of half-maximal effect
Procedure, shortened: as §1

[9] = Quantitative High-Throughput drug screen in 47 multiple myeloma cell lines against the NCATS MIPE library collection: KMS20_JCRB cell viability assay (AID 1918973); note: nearly all actives have a fitted effect of over 45% in size; note: potency is the fitted concentration of half-maximal effect
Procedure, shortened: as §2

[10] = Quantitative High-Throughput drug screen in 47 multiple myeloma cell lines against the NCATS MIPE library collection: KMS26_JCRB cell viability assay (AID 1918975); note: nearly all actives have a fitted effect of over 45% in size; note: potency is the fitted concentration of half-maximal effect
Procedure, shortened: as §3

[11] = Quantitative High-Throughput drug screen in 47 multiple myeloma cell lines against the NCATS MIPE library collection: MMM1_PLB cell viability assay (AID 1918976); note: potency is the fitted concentration of half-maximal effect; nearly all actives have a fitted effect of over 35% in size
Procedure, shortened: (§4)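 ATP-based luminescence (CellTiter-Glo, 5 min RT incubation) quantified surviving cells following two days' treatment with MIPE 4.0 agents at 37 °C, 5% CO2.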

[12] = Quantitative High-Throughput drug screen in 47 multiple myeloma cell lines against the NCATS MIPE library collection: MOLP8_DSMZ cell viability assay (AID 1918977); note: nearly all actives have a fitted effect of over 45% in size; note: potency is the fitted concentration of half-maximal effect
Procedure, shortened: as §4

[13] = Quantitative High-Throughput drug screen in 47 multiple myeloma cell lines against the NCATS MIPE library collection: NCIH929_DSMZ cell viability assay (AID 1918978); note: nearly all actives have a fitted effect of over 35% in size; note: potency is the fitted concentration of half-maximal effect
Procedure, shortened: as §4

[14] = Quantitative High-Throughput drug screen in 47 multiple myeloma cell lines against the NCATS MIPE library collection: OCIMY1_PLB cell viability assay (AID 1918979); note: nearly all actives have a fitted effect of over 35% in size; note: potency is the fitted concentration of half-maximal effect
Procedure, shortened: as §4

[15] = Quantitative High-Throughput drug screen in 47 multiple myeloma cell lines against the NCATS MIPE library collection: MM1S_ATCC cell viability assay (AID 1918980); note: nearly all actives have a fitted effect of over 45% in size; note: potency is the fitted concentration of half-maximal effect
Procedure, shortened: as §4

[16] = Quantitative High-Throughput drug screen in 47 multiple myeloma cell lines against the NCATS MIPE library collection: MM1R_ATCC cell viability assay (AID 1918981); note: nearly all actives have a fitted effect of over 35% in size; note: potency is the fitted concentration of half-maximal effect
Procedure, shortened: as §4

[17] = Quantitative High-Throughput drug screen in 47 multiple myeloma cell lines against the NCATS MIPE library collection: JIM1_ECACC cell viability assay (AID 1918964; note: potency is the fitted concentration of half-maximal effect)
Procedure, shortened: as §2

[18] = Quantitative High-Throughput drug screen in 47 multiple myeloma cell lines against the NCATS MIPE library collection: KMS21BM_JCRB cell viability assay (AID 1918974); details: ATP luminescence, 48 h; viability: at 45.8 µM (top of the series)
Procedure, shortened: as §2

CC(C)NC[C@@H](C(=O)N1CCN(c2ncnc3c2[C@H](C)C[C@H]3O)CC1)c1ccc(Cl)cc1
active: Potency [1] 1.66 µM | Potency [2] 4.18 µM | Potency [3] 6.62 µM | Potency [4] 3.72 µM | Potency [5] 0.469 µM | Potency [6] 1.87 µM | Potency [7] 6.62 µM | Potency [8] 0.469 µM | Potency [9] 0.743 µM | Potency [10] 1.32 µM | Potency [11] 0.0264 µM | Potency [12] 0.296 µM | Potency [13] 0.105 µM | Potency [14] 16.6 µM | Potency [15] 0.0469 µM | Potency [16] 0.105 µM

N#Cc1ccc(COC[C@H]2O[C@@H](n3c(NCc4ccc(Cl)c(Cl)c4)nc4c(N)ncnc43)[C@@H](O)[C@@H]2O)cc1
active: Potency [1] 14.8 µM | Potency [17] 3.72 µM | Potency [2] 7.43 µM | Potency [3] 0.469 µM | Potency [4] 7.43 µM | Potency [5] 23.5 µM | Potency [7] 5.9 µM | Potency [8] 3.72 µM | Potency [11] 4.69 µM | Potency [12] 16.6 µM | Potency [13] 20.9 µM | Potency [15] 18.7 µM | Potency [16] 3.72 µM

C[C@H]1COc2c(N3CCN(C)CC3)c(F)cc3c(=O)c(C(=O)O)cn1c23
inactive: Potency [1] | Potency [17] | Potency [2] | Potency [4] | Potency [5] | Potency [7] | Potency [9] | Potency [10] | Potency [13] | Potency [14] | Potency [15] | Potency [16]

CCCCOc1ccc(C(=O)Nc2ccc(F)cc2F)cc1
inactive: Potency [1] | Potency [17] | Potency [4] | Potency [5] | Potency [6] | Potency [13]
active: viability [18] 103%

C[C@@H]1C(=O)O[C@H]2CC34[C@H]5C[C@@H](C(C)(C)C)C36[C@H](OC(=O)[C@@H]6O)O[C@@]4(C(=O)O5)[C@]21O (some centres not stated)
inactive: Potency [1] | Potency [17] | Potency [2] | Potency [4] | Potency [5] | Potency [7] | Potency [9] | Potency [10] | Potency [12] | Potency [13] | Potency [16]

CC(=O)OC[C@@H]1O[C@@H](n2ccc(=O)[nH]c2=O)[C@H](OC(C)=O)[C@H]1OC(C)=O
inactive: Potency [1] | Potency [17] | Potency [3] | Potency [4] | Potency [7] | Potency [8] | Potency [10] | Potency [12] | Potency [13] | Potency [14] | Potency [15] | Potency [16]

CC1(C)CC(O)CC(C)(C)N1[O]
inactive: Potency [1] | Potency [17] | Potency [2] | Potency [5] | Potency [6] | Potency [7] | Potency [8] | Potency [10] | Potency [13] | Potency [14] | Potency [16]

CC(C)(C)[N+]([O-])=Cc1ccc(S(=O)(=O)O)cc1S(=O)(=O)O
inactive: Potency [1] | Potency [17] | Potency [3] | Potency [4] | Potency [5] | Potency [6] | Potency [9] | Potency [10] | Potency [12] | Potency [13] | Potency [14] | Potency [16]

CN(C)c1ccc2cc(C(=O)N[C@@H](CCCN=C(N)CCl)C(=O)NCc3ccccc3)ccc2c1
active: Potency [1] 11.8 µM | Potency [17] 3.72 µM | Potency [2] 9.35 µM | Potency [3] 1.05 µM | Potency [4] 20.9 µM | Potency [5] 13.2 µM | Potency [7] 11.8 µM | Potency [8] 7.43 µM | Potency [9] 8.33 µM | Potency [11] 18.7 µM | Potency [12] 9.35 µM | Potency [13] 16.6 µM | Potency [15] 1.18 µM | Potency [16] 4.69 µM

Cc1onc(-c2ccccc2)c1C(=O)N[C@@H]1C(=O)N2[C@@H](C(=O)O)C(C)(C)S[C@@H]12
inactive: Potency [1] | Potency [17] | Potency [4] | Potency [5] | Potency [7] | Potency [8] | Potency [18] | Potency [10] | Potency [13] | Potency [16]

C[C@H](CCC(=O)O)[C@H]1CC[C@H]2[C@@H]3[C@H](O)C[C@@H]4C[C@H](O)CC[C@]4(C)[C@@H]3CC[C@]12C
inactive: Potency [1] | Potency [2] | Potency [4] | Potency [5] | Potency [6] | Potency [7] | Potency [8] | Potency [9] | Potency [10] | Potency [12] | Potency [14] | Potency [15]

CCCCCCCCCCCCc1ccc(S(=O)(=O)Nc2nncs2)cc1
inactive: Potency [1] | Potency [2] | Potency [4] | Potency [5] | Potency [6] | Potency [7] | Potency [10] | Potency [13] | Potency [14]
active: Potency [16] 18.7 µM

Cc1cc(-c2nnc3n2CCCCC3)c(C)n1-c1ccccc1
inactive: Potency [1] | Potency [2] | Potency [4] | Potency [5] | Potency [13]
active: Potency [11] 14.8 µM | Potency [14] 0.0012 µM

O=C1c2c(O)cccc2[C@@H]([C@@H]2O[C@H](CO)[C@@H](O)[C@H](O)[C@H]2O)c2cc(CO)cc(O)c21
inactive: Potency [1] | Potency [2] | Potency [4] | Potency [5] | Potency [7] | Potency [8] | Potency [9] | Potency [10] | Potency [12] | Potency [13] | Potency [14] | Potency [16]

C[C@]12CCC(=O)C=C1[C@@H]1CC1[C@H]1[C@H]3[C@@H]4C[C@H]4[C@@]4(CCC(=O)O4)[C@@]3(C)CC[C@H]12 (some centres not stated)
active: Potency [2] 20.9 µM
inactive: Potency [1] | Potency [3] | Potency [4] | Potency [9] | Potency [12] | Potency [13] | Potency [14] | Potency [15] | Potency [16]

Cc1cn([C@@H]2O[C@H](CO)[C@@H](O)[C@H]2F)c(=O)[nH]c1=O
active: Potency [8] 13.2 µM
inactive: Potency [1] | Potency [2] | Potency [4] | Potency [5] | Potency [13] | Potency [14] | Potency [16]
